From PubChem BioAssay
Several values for one entry are separate records, joined by “and”; a condition that tells them apart may be missing. Equal entries are not always repeated. Inconclusive results are not listed. Activity calls are given as the source filed them.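 How the source made its calls, unless noted: active means normalized viability below 100% at a tested concentration; inactive means the rest.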

Columns and labels:
[1] = growth inhibition of DIPG glioma cells, dose response, cell-based, SU-DIPG-XVII, MIPE5.0, CellTiter-Glo, qHTS (AID 1347060; cut-off not given, nearly all actives have AC50 up to about 26 µM;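 on AC50: cells exposed to compound for 48 hours before viability readout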); details: SU-DIPG-XVII viability, CellTiter-Glo ATP luminescence
[2] = growth inhibition of DIPG glioma cells, dose response, cell-based, SU-DIPG-XIII, MIPE4.0, CellTiter-Glo, qHTS (AID 1347061; cut-off not given, nearly all actives have AC50 up to about 37 µM;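 further: cells exposed to compound for 48 hours before readout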); details: SU-DIPG-XIII viability, CellTiter-Glo ATP luminescence
[3] = growth inhibition of DIPG glioma cells, dose response, cell-based, JHH-DIPG-1, MIPE4.0, CellTiter-Glo, qHTS (AID 1347062; cut-off not given, nearly all actives have AC50 up to about 27 µM;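 on AC50: cells exposed to compound for two days before readout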); details: JHH-DIPG-1 viability, CellTiter-Glo ATP luminescence
[4] = growth inhibition of DIPG glioma cells, dose response, cell-based, SU-DIPG-IV, MIPE4.0, CellTiter-Glo, qHTS (AID 1347063; cut-off not given, nearly all actives have AC50 up to about 30 µM;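 further: compound exposure lasted 48 hours before the viability readout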); details: SU-DIPG-IV viability, CellTiter-Glo ATP luminescence
[5] = growth inhibition of DIPG glioma cells, dose response, cell-based, SU-DIPG-XIII, MIPE5.0, CellTiter-Glo, qHTS (AID 1347064; cut-off not given, nearly all actives have AC50 up to about 23 µM;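 on AC50: cells exposed to compound for 48 hours before the viability read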); details: SU-DIPG-XIII viability, CellTiter-Glo ATP luminescence
[6] = viability loss in pontine glioma line – cell-based, SU-DIPG-XXV, MIPE5.0, CellTiter-Glo, qHTS, dose response (AID 1347065; cut-off not given, nearly all actives have AC50 up to about 26 µM;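 further: cells exposed to compound for 48 hours before ATP readout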); details: CellTiter-Glo ATP luminescence
[7] = JHH-DIPG-1 glioma cell viability, MIPE5.0 library, CellTiter-Glo luminescence, qHTS (AID 1347067; cut-off not given, nearly all actives have AC50 up to about 26 µM;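 further: cells exposed to compound for 48 hours before readout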); details: JHH-DIPG-1 glioma viability, CellTiter-Glo ATP luminescence
[8] = sensitizers of A549 cells to miR-34 induction, primary screen, imaging, A549 dox-inducible miR-34, nuclei and caspase counts (AID 1347080;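 active means compounds whose cell count with miR-34 switched on is under 0.7 times the count with it off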); details: A549 miR-34 inducible, Hoechst nuclei count, 48 h
[9] = modifiers of HSF1 nuclear foci, imaging, Selleck Cancer Library (AID 1347162; in the data active means plate-normalised HSF1 focus index below about 0.46); details: human cells, at 10 µM; SSMD: measured here: HSF1 foci SSMD mean; cell count: measured here: cell number; plate-normalised HSF1 focus index: stronger effect = lower value
[10] = ovarian cancer cell viability with rucaparib, profiling panel, oncology-focused library, rucaparib conditional (AID 1508598); details: patient-derived ovarian cancer cells, CellTiter-Glo viability, 144 h, stronger effect = lower value
[11] = SU-DIPG-VI glioma cell viability, MIPE4.0 library, CellTiter-Glo luminescence, qHTS (AID 1347066; cut-off not given, nearly all actives have AC50 up to about 30 µM;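 further: cells exposed to compound for 48 hours before readout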); details: CellTiter-Glo ATP luminescence
[12] = SU-DIPG-XXV glioma cell viability, MIPE5.0 library, qHTS (AID 1347068; cut-off not given, nearly all actives have IC50 up to about 30 µM;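 on IC50: cells exposed to compound for 48 hours before viability readout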)
[13] = survival rescue of mitochondrial mutant cells in low glucose, primary screen, MELAS cybrids, Rieske KO mouse fibroblasts, CellTiter-Glo (AID 1508586;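 active means mean z-score across replicates of 1.96 or higher in either the MELAS or the Rieske mutant cell line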;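 further: z relative to plate mean and SD of compound and empty wells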)
[14] = stronger effect = lower value, cell number ratio, induced over uninduced
[15] = measured here: relative caspase fold change +Dox/-Dox
[16] = measured here: total cells with miR-34 induction, stronger effect = lower value
[17] = measured here: total cells without miR-34 induction
[18] = at 0.000305 µM, OCI-C5x cells, with rucaparib 10 µM, 100% = cells with rucaparib alone
[19] = at 0.000305 µM, OCI-C5x cells, without rucaparib
[20] = at 0.000305 µM, OCI-P5x cells, with rucaparib 20 µM, 100% = cells with rucaparib alone
[21] = at 0.000305 µM, OCI-P5x cells, without rucaparib
[22] = at 0.00122 µM, OCI-C5x cells, with rucaparib 10 µM, 100% = cells with rucaparib alone
[23] = at 0.00122 µM, OCI-C5x cells, without rucaparib
[24] = at 0.00122 µM, OCI-P5x cells, with rucaparib 20 µM, 100% = cells with rucaparib alone
[25] = at 0.00122 µM, OCI-P5x cells, without rucaparib
[26] = at 0.00488 µM, OCI-C5x cells, with rucaparib 10 µM, 100% = cells with rucaparib alone
[27] = at 0.00488 µM, OCI-C5x cells, without rucaparib
[28] = at 0.00488 µM, OCI-P5x cells, with rucaparib 20 µM, 100% = cells with rucaparib alone
[29] = at 0.00488 µM, OCI-P5x cells, without rucaparib
[30] = at 0.0195 µM, OCI-C5x cells, with rucaparib 10 µM, 100% = cells with rucaparib alone
[31] = at 0.0195 µM, OCI-C5x cells, without rucaparib
[32] = at 0.0195 µM, OCI-P5x cells, with rucaparib 20 µM, 100% = cells with rucaparib alone
[33] = at 0.0195 µM, OCI-P5x cells, without rucaparib
[34] = at 0.0781 µM, OCI-C5x cells, with rucaparib 10 µM, 100% = cells with rucaparib alone
[35] = at 0.0781 µM, OCI-C5x cells, without rucaparib
[36] = at 0.0781 µM, OCI-P5x cells, with rucaparib 20 µM, 100% = cells with rucaparib alone
[37] = at 0.0781 µM, OCI-P5x cells, without rucaparib
[38] = at 0.313 µM, OCI-C5x cells, with rucaparib 10 µM, 100% = cells with rucaparib alone
[39] = at 0.313 µM, OCI-C5x cells, without rucaparib
[40] = at 0.313 µM, OCI-P5x cells, with rucaparib 20 µM, 100% = cells with rucaparib alone
[41] = at 0.313 µM, OCI-P5x cells, without rucaparib
[42] = at 1.25 µM, OCI-C5x cells, with rucaparib 10 µM, 100% = cells with rucaparib alone
[43] = at 1.25 µM, OCI-C5x cells, without rucaparib
[44] = at 1.25 µM, OCI-P5x cells, with rucaparib 20 µM, 100% = cells with rucaparib alone
[45] = at 1.25 µM, OCI-P5x cells, without rucaparib
[46] = at 5 µM, OCI-C5x cells, with rucaparib 10 µM, 100% = cells with rucaparib alone
[47] = at 5 µM, OCI-C5x cells, without rucaparib
[48] = at 5 µM, OCI-P5x cells, with rucaparib 20 µM, 100% = cells with rucaparib alone
[49] = at 5 µM, OCI-P5x cells, without rucaparib

CC(/C=C/C(=O)NO)=C\[C@@H](C)C(=O)c1ccc(N(C)C)cc1
7010: cell count [9]
1.51 and 0.994: fold change [8, 15]
-1.78: SSMD [9]
active: AC50 [1] 332 nM | AC50 [2] 7430 nM | AC50 [3] 1480 nM | AC50 [4] 590 nM | AC50 [5] 209 nM | AC50 [6] 372 nM | AC50 [7] 525 nM | viability [10, 19] 91.4% | viability [10, 20] 77.4% | viability [10, 21] 83.4% | viability [10, 24] 82.5% | viability [10, 25] 83.5% | viability [10, 28] 75.8% | viability [10, 29] 89.8% | viability [10, 32] 81.7% | viability [10, 33] 76.1% | viability [10, 34] 42.3% | viability [10, 35] 17.8% | viability [10, 36] 50.3% | viability [10, 37] 51.8% | viability [10, 38] 8.25% | viability [10, 39] 6.7% | viability [10, 40] 13% | viability [10, 41] 12.1% | viability [10, 42] 4.57% | viability [10, 43] 4.64% | viability [10, 44] 2.76% | viability [10, 45] 2.28% | viability [10, 46] 5% | viability [10, 47] 4.88% | viability [10, 48] 0.994% | viability [10, 49] 1.21%
952 and 1150: cell count [8, 17]
inactive: fold change [8, 14] 0.973 and 1 | plate-normalised HSF1 focus index [9] 0.921 | viability [10, 18] 111% | viability [10, 22] 117% | viability [10, 23] 102% | viability [10, 26] 107% | viability [10, 27] 105% | viability [10, 30] 115% | viability [10, 31] 109%
926 and 1160: cell count [8, 16]

c1cc(OCCN2CCCCC2)cc(-c2n[nH]c3ccc(-c4ncn[nH]4)cc23)c1
inactive: outcome [1] | outcome [2] | outcome [3] | outcome [4] | outcome [5] | outcome [11] | outcome [7] | outcome [12]

CC(C)c1cc(-c2n[nH]c(=O)n2-c2ccc3c(ccn3C)c2)c(O)cc1O
1450: cell count [8, 16]
active: AC50 [1] 37.2 nM | AC50 [2] 132 nM | AC50 [3] 66.2 nM | AC50 [4] 59 nM | AC50 [5] 41.7 nM | AC50 [6] 37.2 nM | IC50 [12] 83.3 nM | z-score ([13]; MELAS cybrid survival, CellTiter-Glo 48 h, stronger effect = higher value) 3.03 | viability [10, 23] 98.2% | viability [10, 26] 96.9% | viability [10, 32] 85.2% | viability [10, 34] 44.1% | viability [10, 35] 14.7% | viability [10, 36] 18.8% | viability [10, 37] 10.9% | viability [10, 38] 11.6% | viability [10, 39] 6.96% | viability [10, 40] 6.88% | viability [10, 41] 5.54% | viability [10, 42] 10% | viability [10, 43] 6.57% | viability [10, 44] 5.29% | viability [10, 45] 4.83% | viability [10, 46] 8.35% | viability [10, 47] 6.47% | viability [10, 48] 6.04% | viability [10, 49] 5.33%
1400: cell count [8, 17]
inactive: fold change [8, 14] 1.03 | viability [10, 18] 102% | viability [10, 19] 108% | viability [10, 20] 116% | viability [10, 21] 121% | viability [10, 22] 100% | viability [10, 24] 124% | viability [10, 25] 119% | viability [10, 27] 110% | viability [10, 28] 126% | viability [10, 29] 124% | viability [10, 30] 117% | viability [10, 31] 117% | viability [10, 33] 104%
0.0782: z-score ([13]; Rieske KO mouse fibroblast survival, CellTiter-Glo 72 h)
0.773: fold change [8, 15]
